Measured values: PubChem BioAssay AID1347426 (Functional Genomics Laboratory (NCATS/FGL), 2020)
About 1,400 (4.5%) of roughly 31,000 sequences were called active.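 Rule for the calls: active = median seed-adjusted z-score above 1 or below -1; inactive = the rest.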 This excerpt belongs to a sample that is enriched for actives.

Assay: Novel Modifiers of Survival Motor Neuron (SMN) Protein: Gene Identification via Genome-wide siRNA Screen;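 note: luminescence tracks full-length SMN protein made from the SMN2 reporter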
Conditions: HEK293T SMN2-luciferase reporter, siRNA knockdown, 72 h; actives lie on both sides
In short: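 HEK293T cells stably expressing an SMN2 splicing/cDNA-luciferase reporter were reverse-transfected with a druggable-genome siRNA library and read by luminescence at 72 hours; hits defined by MAD score above 1.0 or below -1.0.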
In the case of GGGCAUGUUUCGUACCGUUTT against MYH10, the median seed-adjusted z-score is reported as 0.0877 (inactive). In the case of GGUCUAGCCUUACACCUCATT against RAB3GAP2, the median seed-adjusted z-score is reported as 0.0583 (inactive). With GGAUCGGAUAAAUAACAGUTT against HEY2 the median seed-adjusted z-score was -0.0831 (inactive). For AGAUACUGGUAUUGCUCGATT against SNRPB, the median seed-adjusted z-score was -3.17 (active). For UCAUGAACAUUGUCAAUGATT against ADAMTS2, the median seed-adjusted z-score was -0.338 (inactive). With CGCUGAAACCCGAUUCCUATT against ANPEP the median seed-adjusted z-score was 0.252 (inactive). In the case of ACUAACAUCCCAGACUUUATT against VWA1, the median seed-adjusted z-score is reported as 0.289 (inactive). With GAUGUAUUGUUACUACCAATT against SCNN1G the median seed-adjusted z-score was -0.616 (inactive). For GGAAAUUGACUUUCUAAAATT against KRT84, the median seed-adjusted z-score was -0.645 (inactive). With GCUGAAGGCUUAUGAGUAUTT against KCNV2 the median seed-adjusted z-score was -1.13 (active). With AGAUAAGCAUGGUGCCCAATT against BPI the median seed-adjusted z-score was 0 (inactive). In the case of GUUCUUGUCUAAGACAUGATT against ZNF799, the median seed-adjusted z-score is reported as -1.02 (active). With CACUAAUCGUGAGCAUGGATT against XRCC5 the median seed-adjusted z-score was -1.11 (active). For GGUCGAAUGAUAAGGUGUATT against PTK2, the median seed-adjusted z-score was -0.0806 (inactive). In the case of GUGAUACUGUCAAAGGUCATT against ATF2, the median seed-adjusted z-score is reported as 0.424 (inactive). For CGAGAGUUACUUACAAGAATT against RAN, the median seed-adjusted z-score was -3.09 (active). For GGAAAUCGUUCAGUAAGAATT against ZNF175, the median seed-adjusted z-score was -0.0194 (inactive). With GCUUGCAGUUAAUAUCAUUTT against ODC1 the median seed-adjusted z-score was -1.64 (active). With GCAGGGAUCUUACAUCUAUTT against CENTD2 the median seed-adjusted z-score was -0.305 (inactive). With GGAGGAGCCUAAGAUGUCATT against ZNF442 the median seed-adjusted z-score was 1.06 (active). In the case of UGAUAUCGGCUACGUCAAATT against NAGK, the median seed-adjusted z-score is reported as 0.446 (inactive). With GACCAGAUGUGGAUGUAAATT against MIB1 the median seed-adjusted z-score was 0 (inactive). In the case of CAACAGCGAUUGGAAUGGATT against UGDH, the median seed-adjusted z-score is reported as 0.674 (inactive). In the case of GUGGGAAAGUCUAUGGAAATT against KLF9, the median seed-adjusted z-score is reported as 0.767 (inactive). With CAGGUUCUCUAAUUGAACATT against NFX1 the median seed-adjusted z-score was -0.256 (inactive). In the case of GGCUGUCCGACUCAACAUATT against SIGLEC12, the median seed-adjusted z-score is reported as 0.226 (inactive). For GGGUGAAUGCUAUUGAGUUTT against MKRN1, the median seed-adjusted z-score was -0.496 (inactive). With GGAGACUUACUACCUAUAATT against PARD6B the median seed-adjusted z-score was 0.315 (inactive). For AGACUGAACUCCGAACAGATT against SSH3, the median seed-adjusted z-score was -0.0772 (inactive). In the case of GCCUCCUACUACUUCCGUUTT against SLC6A8, the median seed-adjusted z-score is reported as -0.0673 (inactive). In the case of GCAAGAUAACAAUUGAUAUTT against ANKRD30A, the median seed-adjusted z-score is reported as 0.259 (inactive). With GCUGUUACCUCGACGAGUATT against TSC2 the median seed-adjusted z-score was 1.11 (active). With GGAAAUCUGAAGACGAUAATT against CCAR1 the median seed-adjusted z-score was -1.18 (active). In the case of GGAGAGAGCAGUUUCAACATT against HSPB8, the median seed-adjusted z-score is reported as 0.207 (inactive). With GGCUUAUGGGUGUUCGGAUTT against POLK the median seed-adjusted z-score was -0.102 (inactive). For GCCUGACAGUGGUAUACAATT against COPZ1, the median seed-adjusted z-score was -1.02 (active). With GUGUAGCACUGACCAAGAATT against RCAN3 the median seed-adjusted z-score was 0.544 (inactive). With CGACUCCGGAGGAUUGAAATT against GSX2 the median seed-adjusted z-score was -0.621 (inactive). For ACAUCAAAACACCAGCUUUTT against YBX2, the median seed-adjusted z-score was 0.362 (inactive). With UAACCGAUUUGAUAUGAAUTT against ANKRA2 the median seed-adjusted z-score was 1.26 (active). With GAACUUAGACCAACUUUAATT against COX5A the median seed-adjusted z-score was -0.348 (inactive). For CAUCAGCACUAGCACCUCATT against ZNF213, the median seed-adjusted z-score was 1.37 (active). In the case of GAUCGUUGCAAAGUUCUUATT against CPSF6, the median seed-adjusted z-score is reported as -2.38 (active). With CCUCAGAUCUGAUGUCCAATT against VPS4A the median seed-adjusted z-score was 0 (inactive). For GCACUUUACUAGGUCUAGATT against NANOS1, the median seed-adjusted z-score was 0.369 (inactive). In the case of GAGUCACAGUUGAAGAUCUTT against GOT2, the median seed-adjusted z-score is reported as 0.205 (inactive). In the case of GCAGUUACCCGCAUACCAATT against CALCR, the median seed-adjusted z-score is reported as -0.404 (inactive). With CUGUUGAAAUGUAAAACGATT against VNN1 the median seed-adjusted z-score was 0.549 (inactive). For GGAAAGUUAUCAGGAUGCATT against SAG, the median seed-adjusted z-score was 0 (inactive). In the case of AGAAGACCCGUAGACUGAATT against NEUROG2, the median seed-adjusted z-score is reported as -0.366 (inactive). With AGCCUUUAAUCAUUUCUCATT against ZNF85 the median seed-adjusted z-score was -1.01 (active). With GAGUUUAAUCUGAUUGAUATT against MOBKL1B the median seed-adjusted z-score was 0.31 (inactive). In the case of GGACAGAUCUUACCCAUCUTT against TRIM59, the median seed-adjusted z-score is reported as 0.941 (inactive). In the case of CUAUAAUUCCAGAGCAUAATT against KLF5, the median seed-adjusted z-score is reported as -0.338 (inactive). With GGAAAGUUUUUAAGGCGAATT against UHRF2 the median seed-adjusted z-score was -0.0941 (inactive). In the case of GGAUGCUGCUGAGAACUAUTT against PIK3R3, the median seed-adjusted z-score is reported as -1.88 (active). With GGACCAAGAGGAUUGAGUATT against CLSTN2 the median seed-adjusted z-score was 0 (inactive). For GUGUGGAUCUGUGGACUCATT against CRB2, the median seed-adjusted z-score was 0 (inactive). With CCCUCUCACUUGAAGAUCATT against HYAL1 the median seed-adjusted z-score was -0.163 (inactive). For AGUCUGUCCGAGUACUUCATT against LFNG, the median seed-adjusted z-score was -0.13 (inactive). With CGCAUUGCUUACUUACAAATT against PCDHA10 the median seed-adjusted z-score was 0.0404 (inactive). For GAGCAGAAAUUAUUCGUUATT against PGDS, the median seed-adjusted z-score was 0.02 (inactive). With GACAUAUGCAAGAACUAUATT against PSAP the median seed-adjusted z-score was 0.107 (inactive). In the case of GCACUUCUCUUAAGGACGATT against UNC13B, the median seed-adjusted z-score is reported as -0.0216 (inactive). In the case of GGUAUGGAUUUAACAGUCATT against DHODH, the median seed-adjusted z-score is reported as -0.422 (inactive). With GGAAAUAUGCGGCUACGGATT against NADSYN1 the median seed-adjusted z-score was 0.217 (inactive). In the case of GCAACUCAAAGGUGAUAAATT against CCNK, the median seed-adjusted z-score is reported as -0.717 (inactive). With GGAAAAUCAAUAUAUCACUTT against ADH6 the median seed-adjusted z-score was -0.132 (inactive). With AGACCAUCGCAGAGACAGATT against SLC31A2 the median seed-adjusted z-score was 0.401 (inactive). For CUGUUUAAGCGAUGACAAATT against CFL2, the median seed-adjusted z-score was -0.148 (inactive). In the case of UGAUGAACUCGGAAAUGCATT against PPAPDC1A, the median seed-adjusted z-score is reported as 0.634 (inactive). In the case of GCCCAACAAGUGCAUGUUUTT against GLIS1, the median seed-adjusted z-score is reported as 0.838 (inactive). In the case of GACCCGUACUUCAUGAAGATT against SF3A2, the median seed-adjusted z-score is reported as -1.7 (active). In the case of AGUAGAACGUGUACGCAGATT against MGST1, the median seed-adjusted z-score is reported as -0.0144 (inactive). In the case of CCAAUAUUCGACUUGCGUATT against XPO1, the median seed-adjusted z-score is reported as 1.12 (active). With CCACUUACCCUCAAAGAAATT against SLC4A5 the median seed-adjusted z-score was 1.3 (active). For CUACCAUUUUCAUCGAGGATT against FREM3, the median seed-adjusted z-score was -0.565 (inactive). For GUUCAGCACUCAUUAGACATT against ZNF17, the median seed-adjusted z-score was 0.579 (inactive). In the case of GGAAGACCUUACACGGUUATT against EIF3E, the median seed-adjusted z-score is reported as 0.549 (inactive). With CAGUUAUACUCAGAAGAGATT against ZNF155 the median seed-adjusted z-score was 0.698 (inactive). For GCAAGACCAUCAACAAGAUTT against CHRNE, the median seed-adjusted z-score was 0.349 (inactive). In the case of CGAGUUUGCUUGGUCAGAATT against SF3B1, the median seed-adjusted z-score is reported as -3.65 (active). With ACAUUUAGGUUGUAAACCATT against PLA2G12A the median seed-adjusted z-score was 0.139 (inactive). In the case of CGACCUAAUCAUUCACAGUTT against CYP26C1, the median seed-adjusted z-score is reported as -0.276 (inactive). With CAACCUACAUGUUUGCUGATT against SCARF1 the median seed-adjusted z-score was -0.324 (inactive). For GCUCAGAUAAAGUACAGAATT against GGCX, the median seed-adjusted z-score was -0.362 (inactive). For GAGCUGACUUCGGAACUAATT against LCN2, the median seed-adjusted z-score was 0.123 (inactive). In the case of CGAACUUCCUCAUCGGCAATT against PRLHR, the median seed-adjusted z-score is reported as 0 (inactive). For GGAGAUGUAUUGGUGAGAATT against CYP3A5, the median seed-adjusted z-score was 0.0516 (inactive). In the case of GAAGAAACCUUGACAAAAATT against KHDRBS3, the median seed-adjusted z-score is reported as 0.0681 (inactive). For CAUGAUAUCUGGACCCAAATT against SSX3, the median seed-adjusted z-score was 0 (inactive). In the case of GCAUGGAUGCUUCUAGACATT against AKAP9, the median seed-adjusted z-score is reported as -1.22 (active). For GAAGAAAUGUUGUUCGAAUTT against KAL1, the median seed-adjusted z-score was 0.0824 (inactive). In the case of CAAUGUCCCAAGAUAAAGATT against PRPSAP1, the median seed-adjusted z-score is reported as 0.224 (inactive). For GAACAGUGUUUGUCAGCAUTT against ASAH2, the median seed-adjusted z-score was 0.615 (inactive). With CGCUAUACCUACCAGCAAATT against DNAJB12 the median seed-adjusted z-score was 0 (inactive). In the case of GACCUGGGCAGAUUCCAAATT against MMP9, the median seed-adjusted z-score is reported as -1.15 (active). For GCUUGACUUCAAAACUAAATT against SERPIND1, the median seed-adjusted z-score was 0.133 (inactive). In the case of GAAACCCUAUUACGAUGAATT against SOX30, the median seed-adjusted z-score is reported as -0.167 (inactive). With GUAGUGAAGUGUAUCCGGATT against ANXA6 the median seed-adjusted z-score was -1.01 (active). For GGCCGUUACUGAUUGAGCUTT against CAPN7, the median seed-adjusted z-score was 0.125 (inactive). For GAAGCAUGAUGGACAGGAUTT against ISOC1, the median seed-adjusted z-score was 0.104 (inactive). In the case of GUGGUUUCUUGAUCUGAAATT against HSDL2, the median seed-adjusted z-score is reported as -0.0717 (inactive). For GAAUGCGAUUCACACCUUUTT against CAT, the median seed-adjusted z-score was 0 (inactive). With GCAAGCGAGUCAACACCAATT against DRD2 the median seed-adjusted z-score was -0.0273 (inactive). In the case of GGAUGAUUAUGCUAAUCUATT against GGPS1, the median seed-adjusted z-score is reported as -0.372 (inactive). In the case of GGACGACUCUGAUCUGGAUTT against DYNC1I1, the median seed-adjusted z-score is reported as -0.716 (inactive). In the case of GAAUAACUGCUGCUUGUAATT against TTRAP, the median seed-adjusted z-score is reported as -0.33 (inactive).
